# Measurements reported in PubChem BioAssay (EPA / NIEHS).
# The source made the active and inactive calls. The calls were made as follows: active = hit-call score of the fitted dose curve at least 0.9, where 1 is the maximum; inactive = score below 0.9.
# Legend:
# [1] = BSK_hDFCGF_SRB: Viability Assessment in the BioMAP Diversity Plus: hDFCGF Assay (AID 2283061); settings: primary human foreskin fibroblasts;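 also: cells exposed to compound for 24 h before the read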
# Summary of the method: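 Readout is SRB absorbance at 560 nm, reflecting total protein in parallel cultures of human foreskin fibroblasts harvested 24 h after chemical dosing. Activity was fitted bidirectionally relative to DMSO.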
# [2] = read-out: TIMP metallopeptidase inhibitor 1 (TIMP1), TIMP1 (gene 7076); assay: BSK_hDFCGF_TIMP1: BioMAP Diversity Plus: hDFCGF Assay for TIMP metallopeptidase inhibitor 1 (TIMP1) Biomarker Activity (AID 2283062); settings: primary human foreskin fibroblasts; actives raise or lower the signal
# Summary of the method: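 Human skin fibroblasts (primary), hDFCGF system; compound exposure 24 h; TIMP-1 by ELISA; bidirectional fit vs DMSO negative control; overt cytotoxicity by SRB in parallel wells.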
# [3] = read-out: Monokine induced gamma interferon (MIG), CXCL9 (gene 4283); assay: BSK_hDFCGF_MIG: BioMAP Diversity Plus: hDFCGF Assay for Monokine induced gamma interferon (MIG) Biomarker Activity (AID 2283063); settings: primary human foreskin fibroblasts; actives raise or lower the signal
# Summary of the method: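 Chemicals were added to primary human foreskin fibroblast cultures, which were sampled 24 h later. MIG levels were then quantified by ELISA and responses fitted in both directions relative to DMSO.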
# [4] = read-out: Matrix Metallopeptidase 1 (MMP1), MMP1 (gene 4312); assay: BSK_hDFCGF_MMP1: BioMAP Diversity Plus: hDFCGF Assay for Matrix Metallopeptidase 1 (MMP1) Biomarker Activity (AID 2283064); settings: primary human foreskin fibroblasts; actives raise or lower the signal
# Summary of the method: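 hDFCGF primary fibroblasts (human foreskin); chemical added; 24 h; MMP1 by ELISA; bidirectional fit vs DMSO.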
# [5] = read-out: Vascular cell adhesion molecule 1 (VCAM1), VCAM1 (gene 7412); assay: BSK_hDFCGF_VCAM1: BioMAP Diversity Plus: hDFCGF Assay for Vascular cell adhesion molecule 1 (VCAM1) Biomarker Activity (AID 2283065); settings: primary human foreskin fibroblasts; actives raise or lower the signal;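 as to AC50: VCAM-1 protein level quantified by ELISA after 24 h chemical exposure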
# Summary of the method: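 Human foreskin fibroblast primary cells, chemical exposure 24 h; VCAM-1 by ELISA; bidirectional fit, DMSO = negative control/baseline.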
# [6] = read-out: Plasminogen activator inhibitor-1 (PAI1), SERPINE1 (gene 5054); assay: BSK_hDFCGF_PAI1: BioMAP Diversity Plus: hDFCGF Assay for Plasminogen activator inhibitor-1 (PAI1) Biomarker Activity (AID 2283066); settings: primary human foreskin fibroblasts; actives raise or lower the signal
# Summary of the method: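 Human foreskin fibroblast primary cells, 24 h chemical exposure; PAI-1 measured by ELISA. Bidirectional fitting relative to DMSO; parallel cultures stained with SRB for total protein to flag overt cytotoxicity.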
# [7] = read-out: Intercellular Adhesion Molecule 1 (ICAM1), ICAM1 (gene 3383); assay: BSK_KF3CT_ICAM1: BioMAP Diversity Plus: KF3CT Assay for Intercellular Adhesion Molecule 1 (ICAM1) Biomarker Activity (AID 2283067); settings: primary human keratinocytes with fibroblasts; actives raise or lower the signal
# Summary of the method: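 ICAM-1 levels are measured by ELISA 24 h after dosing a primary human co-culture of keratinocytes and foreskin fibroblasts. Activity in either direction is fitted relative to DMSO vehicle.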
# [8] = read-out: Interferon-gamma inducible Protein 10 (IP10), CXCL10 (gene 3627); assay: BSK_KF3CT_IP10: BioMAP Diversity Plus: KF3CT Assay for Interferon-gamma inducible Protein 10 (IP10) Biomarker Activity (AID 2283068); settings: primary human keratinocytes with fibroblasts; actives raise or lower the signal
# Summary of the method: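 Signal is secreted/surface IP-10 by ELISA in a human primary skin co-culture of keratinocytes and foreskin fibroblasts, taken 24 h post-dosing; DMSO served as negative control.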
# [9] = BSK_KF3CT_SRB: Viability Assessment in the BioMAP Diversity Plus: KF3CT Assay (AID 2283069); settings: primary human keratinocytes with fibroblasts;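 also: total protein by sulforhodamine B staining as a cytotoxicity measure; read 24 h after compound addition; fitted for both signal gain and loss against DMSO baseline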
# Summary of the method: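 Keratinocytes co-cultured with foreskin fibroblasts (human primary); chemical added, 24 h; fix 10% TCA, stain 0.1% SRB, A560. Bidirectional fit vs DMSO.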
# [10] = read-out: Interleukin-1 alpha (IL1a), IL1A (gene 3552); assay: BSK_KF3CT_IL1a: BioMAP Diversity Plus: KF3CT Assay for Interleukin-1 alpha (IL1a) Biomarker Activity (AID 2283070); settings: primary human keratinocytes with fibroblasts; actives raise or lower the signal
# Summary of the method: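 Chemicals were dosed onto co-cultured human keratinocytes and foreskin fibroblasts, IL-1a was quantified by ELISA at 24 h, and activity was fitted in both directions relative to DMSO controls.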
# [11] = read-out: TIMP metallopeptidase inhibitor 2 (TIMP2), TIMP2 (gene 7077); assay: BSK_KF3CT_TIMP2: BioMAP Diversity Plus: KF3CT Assay for TIMP metallopeptidase inhibitor 2 (TIMP2) Biomarker Activity (AID 2283071); settings: primary human keratinocytes with fibroblasts; actives raise or lower the signal
# Summary of the method: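 Co-culture of human primary keratinocytes and foreskin fibroblasts, measured 24 h after chemical dosing. TIMP-2 quantified by ELISA and fitted in both directions relative to DMSO. Cytotoxicity checked in parallel cultures by SRB total-protein staining.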
# [12] = read-out: Transforming growth factor beta 1 (TGFb1), TGFB1 (gene 7040); assay: BSK_KF3CT_TGFb1: BioMAP Diversity Plus: KF3CT Assay for Transforming growth factor beta 1 (TGFb1) Biomarker Activity (AID 2283072); settings: primary human keratinocytes with fibroblasts; actives raise or lower the signal
# Summary of the method: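 Human keratinocyte/foreskin fibroblast co-culture; TGF-b1 measured by ELISA 24 h after dosing, fitted bidirectionally versus DMSO. Cytotoxicity checked in parallel cultures by total protein (SRB staining, 560 nm).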
# [13] = read-out: C-C motif chemokine 2 (Homo sapiens) (UniProt P13500); assay: BSK_KF3CT_MCP1: BioMAP Diversity Plus: KF3CT Assay for Monocyte Chemoattractant Protein 1 (MCP1/CCL2) Biomarker Activity (AID 2283073); settings: primary human keratinocytes with fibroblasts; actives raise or lower the signal
# Summary of the method: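 ELISA readout of MCP-1 after 24 h chemical dosing of a human skin primary co-culture of keratinocytes and foreskin fibroblasts. Activity was fitted in both directions against DMSO.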
# [14] = read-out: Matrix Metallopeptidase 9 (MMP9), MMP9 (gene 4318); assay: BSK_KF3CT_MMP9: BioMAP Diversity Plus: KF3CT Assay for Matrix Metallopeptidase 9 (MMP9) Biomarker Activity (AID 2283074); settings: primary human keratinocytes with fibroblasts; actives raise or lower the signal;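 as to AC50: MMP9 protein level quantified by ELISA in the co-culture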
# Summary of the method: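 Human keratinocyte/foreskin fibroblast co-culture; compound added; 24 h; MMP-9 by ELISA; bidirectional fit vs DMSO baseline.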
# [15] = read-out: urokinase plasminogen activator (uPA), PLAU (gene 5328); assay: BSK_KF3CT_uPA: BioMAP Diversity Plus: KF3CT Assay for urokinase plasminogen activator (uPA) Biomarker Activity (AID 2283075); settings: primary human keratinocytes with fibroblasts; actives raise or lower the signal
# Summary of the method: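 ELISA readout of uPA, analyzed for signal gain or loss relative to DMSO, from a human primary keratinocyte–foreskin fibroblast co-culture measured 24 h after chemical treatment.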
# [16] = read-out: CD40, CD40 (gene 958); assay: BSK_LPS_CD40: BioMAP Diversity Plus: LPS Assay for CD40 Biomarker Activity (AID 2283076); settings: primary human HUVEC with PBMC; actives raise or lower the signal
# Summary of the method: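 Cells were dosed, incubated 24 h, then assayed for CD40 by ELISA. Gain or loss of signal was analysed relative to DMSO controls. The culture paired human umbilical vein endothelium with peripheral blood mononuclear cells.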
# [17] = read-out: E-selectin (Homo sapiens) (UniProt P16581); assay: BSK_LPS_Eselectin: BioMAP Diversity Plus: LPS Assay for Eselectin Biomarker Activity (AID 2283077); settings: primary human HUVEC with PBMC; actives raise or lower the signal
# Summary of the method: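 Primary human vascular co-culture (endothelium plus PBMC) was dosed with chemical, then E-selectin quantified by ELISA at 24 h. Endpoint values derive from bidirectional curve fitting relative to DMSO.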
# [18] = read-out: Interleukin-8 (IL8), CXCL8 (gene 3576); assay: BSK_LPS_IL8: BioMAP Diversity Plus: LPS Assay for Interleukin-8 (IL8) Biomarker Activity (AID 2283078); settings: primary human HUVEC with PBMC; actives raise or lower the signal
# Summary of the method: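 Readout is IL-8 by ELISA, taken 24 h after compounds were added to LPS-stimulated endothelial/PBMC co-cultures. Both increases and decreases relative to DMSO control were scored through bidirectional fitting.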
# [19] = BSK_LPS_SRB: Viability Assessment in the BioMAP Diversity Plus: LPS Assay (AID 2283079); settings: primary human HUVEC with PBMC;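 also: total protein by sulforhodamine B absorbance as a cytotoxicity measure; measured one day after compound addition; fitted in both directions against DMSO so loss or gain of signal counts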
# Summary of the method: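 Readout is SRB absorbance at 560 nm (0.1% stain, TCA-fixed parallel cultures) as a total-protein cytotoxicity measure. Cells: primary human umbilical vein endothelium plus peripheral blood mononuclear cells, 24 h after chemical exposure; DMSO served as baseline.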
# [20] = read-out: Interleukin-1 alpha (IL1a), IL1A (gene 3552); assay: BSK_LPS_IL1a: BioMAP Diversity Plus: LPS Assay for Interleukin-1 alpha (IL1a) Biomarker Activity (AID 2283080); settings: primary human HUVEC with PBMC; actives raise or lower the signal
# Summary of the method: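 ELISA read-out of IL-1 alpha from a human primary vascular co-culture (endothelium plus PBMC) under LPS, sampled 24 hours post-dosing. Activity was fitted in both directions relative to DMSO controls.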
# E-selectin (Homo sapiens), sequence (P16581 whole entry, looked up): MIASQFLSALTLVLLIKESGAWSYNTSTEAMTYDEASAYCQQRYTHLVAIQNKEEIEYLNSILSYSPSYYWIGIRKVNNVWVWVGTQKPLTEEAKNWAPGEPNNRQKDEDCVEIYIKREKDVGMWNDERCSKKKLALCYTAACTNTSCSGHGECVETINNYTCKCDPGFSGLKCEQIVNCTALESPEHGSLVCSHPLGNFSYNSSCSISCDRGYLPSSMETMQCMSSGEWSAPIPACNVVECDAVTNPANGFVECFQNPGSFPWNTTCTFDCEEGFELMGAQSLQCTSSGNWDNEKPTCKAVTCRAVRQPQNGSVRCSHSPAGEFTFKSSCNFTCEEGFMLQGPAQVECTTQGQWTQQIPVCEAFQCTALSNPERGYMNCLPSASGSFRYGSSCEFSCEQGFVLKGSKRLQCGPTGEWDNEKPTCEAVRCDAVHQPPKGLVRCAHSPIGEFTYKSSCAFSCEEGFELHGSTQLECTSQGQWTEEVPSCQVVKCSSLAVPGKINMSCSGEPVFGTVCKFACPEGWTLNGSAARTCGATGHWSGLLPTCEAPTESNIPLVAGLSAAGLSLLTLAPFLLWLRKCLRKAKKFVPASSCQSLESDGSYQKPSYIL
compound,measurement,setting,value
CN1CCC[C@H]1c1cccnc1,outcome,[1],inactive
same,outcome,[2],inactive
same,outcome,[3],inactive
same,outcome,[4],inactive
same,outcome,[5],inactive
same,outcome,[6],inactive
same,outcome,[7],inactive
same,outcome,[8],inactive
same,outcome,[9],inactive
same,outcome,[10],inactive
same,outcome,[11],inactive
same,outcome,[12],inactive
same,outcome,[13],inactive
same,outcome,[14],inactive
same,outcome,[15],inactive
same,outcome,[16],inactive
same,outcome,[17],inactive
same,outcome,[18],inactive
same,outcome,[19],inactive
same,outcome,[20],inactive
CCCCCCC(=O)O,outcome,[1],inactive
same,outcome,[2],inactive
same,outcome,[3],inactive
same,outcome,[4],inactive
same,outcome,[5],inactive
same,outcome,[6],inactive
same,outcome,[7],inactive
same,outcome,[8],inactive
same,outcome,[10],inactive
same,outcome,[11],inactive
same,outcome,[12],inactive
same,outcome,[13],inactive
same,outcome,[14],inactive
same,outcome,[15],inactive
same,outcome,[16],inactive
same,outcome,[17],inactive
same,outcome,[18],inactive
same,outcome,[19],inactive
same,outcome,[20],inactive
CCCCCCCCOC(=O)CCCCCCCCC(=O)OCCCCCCCC,outcome,[1],inactive
same,outcome,[2],inactive
same,outcome,[3],inactive
same,outcome,[4],inactive
same,outcome,[5],inactive
same,outcome,[6],inactive
same,outcome,[7],inactive
same,outcome,[8],inactive
same,outcome,[9],inactive
same,outcome,[10],inactive
same,outcome,[11],inactive
same,outcome,[12],inactive
same,outcome,[13],inactive
same,outcome,[14],inactive
same,outcome,[15],inactive
same,outcome,[16],inactive
same,outcome,[17],inactive
same,outcome,[18],inactive
same,outcome,[19],inactive
same,outcome,[20],inactive
COC(=O)CCCCC(=O)OC,outcome,[1],inactive
same,outcome,[2],inactive
same,outcome,[3],inactive
same,outcome,[4],inactive
same,outcome,[5],inactive
same,outcome,[6],inactive
same,outcome,[7],inactive
same,outcome,[8],inactive
same,outcome,[9],inactive
same,outcome,[10],inactive
same,outcome,[11],inactive
same,outcome,[12],inactive
same,outcome,[13],inactive
same,outcome,[14],inactive
same,outcome,[15],inactive
same,outcome,[16],inactive
same,outcome,[17],inactive
same,outcome,[18],inactive
same,outcome,[19],inactive
same,outcome,[20],inactive
O=C(O)Cc1cc(I)c(Oc2cc(I)c(O)c(I)c2)c(I)c1,AC50,[1],12.2 µM (active)
same,outcome,[2],inactive
same,AC50,[3],10.7 µM (active)
same,AC50,[4],8.58 µM (active)
same,AC50,[5],8.85 µM (active)
same,AC50,[6],8.1 µM (active)
same,AC50,[7],16.7 µM (active)
same,AC50,[8],4.59 µM (active)
same,AC50,[9],10.1 µM (active)
same,AC50,[10],18.7 µM (active)
same,AC50,[11],13.4 µM (active)
same,AC50,[12],8.34 µM (active)
same,AC50,[13],11 µM (active)
same,AC50,[14],8.62 µM (active)
same,AC50,[15],18.8 µM (active)
same,AC50,[16],14.7 µM (active)
same,outcome,[17],inactive
same,AC50,[18],20.5 µM (active)
same,outcome,[19],inactive
same,AC50,[20],21.2 µM (active)
ClC1=C(Cl)C(Cl)(Cl)C(Cl)=C1Cl,AC50,[1],12.8 µM (active)
same,AC50,[2],12.4 µM (active)
same,AC50,[3],13.6 µM (active)
same,AC50,[4],13.9 µM (active)
same,AC50,[5],6.75 µM (active)
same,AC50,[6],8.9 µM (active)
same,AC50,[7],9.94 µM (active)
same,AC50,[8],8.82 µM (active)
same,AC50,[9],7.42 µM (active)
same,AC50,[10],7.98 µM (active)
same,AC50,[11],11.8 µM (active)
same,AC50,[12],9.02 µM (active)
same,AC50,[13],9.19 µM (active)
same,AC50,[14],9.06 µM (active)
same,AC50,[15],10.7 µM (active)
same,AC50,[16],10.2 µM (active)
same,AC50,[17],11.9 µM (active)
same,AC50,[18],13.9 µM (active)
same,AC50,[19],11.4 µM (active)
same,AC50,[20],10.1 µM (active)
